An excerpt weighted towards active compounds, which were near 5.8% of everything screened.
KB-V1 cytotox – KB-V1 MDR subline cytotoxicity; Potency, µM (titrated, usually from 46.1 µM), usual class: cytotoxic; KB-V1 MDR cells viability, CellTiter-Glo, 72 h; 3.4% of 400,000 active; note: % is set by controls: 0 for no effect and ±100 for the full control effect; nearly all actives have a fitted effect of over 60% in size
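Luminescent ATP read-out (CellTiter-Glo, 10 min) measures survival of drug-selected KB-V1 MDR cells after 72 h, 37 degrees C compound exposure. Medium: phenol-red-free DMEM, 10% FBS. Values from fitted concentration-response curves.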
ALOX12 inh – ALOX12 (human) lipoxygenase inhibition; 1.1% of 580,000 active; Potency, µM (top dose mostly 108 µM), without a hit: at the top dose activity change, negative = inhibition, hits mostly inhibitors; P18054; purified 12hLO, xylenol orange hydroperoxide absorbance; note: % is set by controls: 0 for no effect and ±100 for the full control effect
Target sequence (P18054 whole entry, looked up): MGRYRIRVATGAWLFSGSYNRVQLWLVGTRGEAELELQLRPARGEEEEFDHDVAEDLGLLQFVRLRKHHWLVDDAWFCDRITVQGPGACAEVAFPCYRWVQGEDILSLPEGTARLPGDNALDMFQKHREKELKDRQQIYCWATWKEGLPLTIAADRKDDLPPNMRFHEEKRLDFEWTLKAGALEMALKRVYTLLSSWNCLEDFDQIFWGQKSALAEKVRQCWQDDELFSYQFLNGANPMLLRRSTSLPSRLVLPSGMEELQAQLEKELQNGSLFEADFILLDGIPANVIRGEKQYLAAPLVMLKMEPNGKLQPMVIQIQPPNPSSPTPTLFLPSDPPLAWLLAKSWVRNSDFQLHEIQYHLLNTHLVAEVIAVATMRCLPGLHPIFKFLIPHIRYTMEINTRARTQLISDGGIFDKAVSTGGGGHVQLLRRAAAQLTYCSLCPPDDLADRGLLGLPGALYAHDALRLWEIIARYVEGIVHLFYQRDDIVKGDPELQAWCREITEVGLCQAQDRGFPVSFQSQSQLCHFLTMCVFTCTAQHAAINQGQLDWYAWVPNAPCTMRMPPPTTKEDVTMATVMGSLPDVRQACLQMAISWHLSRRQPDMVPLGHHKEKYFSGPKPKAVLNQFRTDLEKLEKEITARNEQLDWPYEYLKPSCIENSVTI
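Hydroperoxide product was detected by ferrous iron/xylenol orange as the 573 to 405 nm absorbance ratio. Arachidonic acid at 40 uM (final) was turned over for 30 min at room temperature by 150 nM human 12hLO, pH 7.0 Hepes buffer, after 15 min compound preincubation.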
MCF10A rerep – inducers of DNA re-replication in MCF 10A breast cells. MCF 10A DNA re-replication, Hoechst nuclear intensity, 48 h. Potency, µM (series often up to 46.1 µM), for the others: at the top dose activity, positive = re-replication, usual class: activators. 2.9% of 350,000 active; note: % of control where 0% means no effect; nearly all actives have a fitted effect of over 50% in size
SW480 rereplic – inducers of DNA re-replication in SW480 colon cancer cells. SW480 DNA re-replication, Hoechst DNA content imaging, 48 h. Potency, µM (titrated, usually from 46.1 µM), for inactives: at the top dose re-replication activation, hits mostly activators. 1.8% of 340,000 active. AID 624297; note: % of control where 0% means no effect; nearly all actives have a fitted effect of over 55% in size
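SW480 cells exposed to compounds for 48 hr at 37 C, 5% CO2, then Hoechst-stained 40 min. Nuclear DNA content imaged by fluorescence scanning (405 nm excitation, 500-530 nm emission); re-replication scored as increased high-intensity nuclei.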
PINK1 modulator – modulators of PINK1 expression | PINK1 immunofluorescence, high-content cytometry, 24 h | Potency, µM (series often up to 76.6 µM), without a hit: at the highest dose activation (PINK1 increase), usual class: activators | 0.2% of 410,000 active | AID 624263; active = well fitted activation curve with a large enough effect; inconclusive = small, poorly fitted or top-dose-only effect; cell line not stated here; note: % of control where 0% means no effect; nearly all actives have a fitted effect of over 65% in size
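Stable cell line, 250 cells/well, 12 h attachment; compounds pinned at 5 concentrations, 24 h; CCCP control. Fixed with nuclear dye, primary antibodies 12 h at 10 degrees C, secondary plus cell stain; laser-scanning cytometer read.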
KB-3-1 cytotox – KB-3-1 parental cell cytotoxicity; 1.4% of 400,000 active; KB-3-1 viability, CellTiter-Glo ATP luminescence, 72 h; Potency, µM (series often up to 46.1 µM), actives largely listed as cytotoxic; note: % is set by controls: 0 for no effect and ±100 for the full control effect; nearly all actives have a fitted effect of over 60% in size
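Multi-concentration cytotoxicity screen in KB-3-1 cells grown in DMEM lacking phenol red with 10% FBS. After 72 h at 37 °C with compound, ATP-dependent luminescence was recorded.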
* marks the source's active call; other numbers are inactive results; i = inactive; u = inconclusive; x = no result shown; [ ] = dose if it differs, or a comment. Unless noted, calls come from the whole dose curve; as a rule, active = well fitted curve in the direction sought with a large enough effect; inconclusive = small, poorly fitted or top-dose-only effect, or another doubt; inactive = no such curve, though single readings can be large; an effect the other way counts as inactive or inconclusive. Potency is the fitted concentration of half-maximal effect.

SMILES	KB-V1 cytotox	ALOX12 inh	MCF10A rerep	SW480 rereplic	PINK1 modulator	KB-3-1 cytotox
Cc1oc(-c2ccccc2)nc1C12CC3CC(CC(C3)C1)C2	x	-19%	x	x	x	x
Cc1ccc2c(C)c(CCC(=O)N3CCCCCCC3)c(=O)oc2c1	x	36%	x	x	x	x
COc1cc([N+](=O)[O-])cc(/C=N/NC(=O)C(O)(c2ccccc2)c2ccccc2)c1O	i	4%	u	u	-2%	i
O=C(NCc1ccc2c(c1)OCO2)c1ccc(NC(=O)c2nsc3ccccc23)cc1	x	-7%	x	x	x	x
CCCNc1nc(NCc2ccccc2OC)c2cnn(C)c2n1	i	40µM*	x	x	5%	u
Cc1cnnn1-c1ccc(C(=O)CCl)cc1	i	u	29µM*	u	6%	u
Cc1cc(OC(=O)c2ccc(CSc3ccc(Cl)cc3)cc2)ccc1C(C)C	x	-19%	x	x	x	x
Cc1ccc(-c2nc3nc(CN4CCCC4)cc(=O)n3[nH]2)cc1	x	-6%	x	x	x	x
O=C(CCN1CCN(c2cnccn2)CC1)Nc1cc(Cl)ccc1Cl	x	-2%	x	x	x	x
CCC(=O)Nc1ccc(C=C(C(C)=O)C(C)=O)cc1	i	u	16µM*	-3%	7%	u
CN1CCN(C2Cc3cc(F)ccc3Sc3ccc(Cl)cc32)CC1 (stereo unspecified)	i	11%	21µM*	u	-2%	i
O=c1c2cc(N3CCOCC3)ccc2[nH]c(=S)n1Cc1ccccc1Cl	i	-1%	23µM*	u	9%	i
CCCCNc1c(-c2ccc(OC)c(SC3CCCCC3)c2)nc2cc(C)ccn12	u	u	u	24%	u	u
O=C(Cn1c(NCc2ccccc2)nc2ccccc21)Nc1ccccc1	x	-3%	x	x	x	x
Clc1ccc(-n2nnnc2-c2cnc3ccccc3c2-c2ccccc2)cc1	16µM*	114%	-4%	-8%	1%	i
CCC(C)c1ccc(C(N)C(C)C)cc1 (stereo unspecified)	x	5%	x	x	x	x
O=S(=O)(c1c(Cl)cccc1Cl)N1CCNCC1	x	1%	x	x	x	x
CCCCc1c(-c2ccccc2OC)ncn1Cc1cccc(OC)c1	x	0%	x	x	x	x
Cc1nn(CCc2nc(-c3ccco3)cs2)c2[nH]c(=O)cc(C(F)(F)F)c12	i	7.9µM*	-18%	-21%	x	i
Cc1ccc(C(=O)NC(=S)N2CCN(c3ccccc3F)CC2)cc1	i	u	2%	23µM*	4%	u
CCC(=O)Nc1ccc2nc(SCc3ccc(F)cc3)sc2c1	x	14µM*	x	x	x	x
CCCCCOC(=O)CCC	x	-1%[176 µM]	x	x	x	x
COc1ccc(OC)c(NC(=O)COc2cccc(C)c2C)c1	x	-5%	x	x	x	x
Fc1ccc(Nc2nc(NCc3ccco3)c3ccccc3n2)cc1	18µM*	40%	u	u	0%	u
COc1ccc(-c2ccc3oc(-c4ccc(OC)cc4)c(C#CCO)c3c2)cc1	i	u	u	26µM*	6%	i
O=C(NC(=O)c1ccccc1O)c1ccc(C(F)(F)F)cc1	i	66%	28%	u	32µM*	i
CC(C)CCn1c(Sc2nc3ccccc3o2)nc2c1c(=O)[nH]c(=O)n2C	15µM*	u	u	u	-2%	i
COc1cc2c(cc1OC)C(C)N(C(=O)c1cc3c(s1)-c1c(C)cccc1OC3)CC2 (stereo unspecified)	i	436%	16µM*	0%	-1%	i
O=C(CN1CCCCCC1)Nc1ccc(Oc2ccccc2)cc1	i	-4%	u	u	7%	i
COc1ccc(S(=O)(=O)N2CCCC2C(=O)Nc2nnc(-c3cccnc3)s2)cc1 (stereo unspecified)	i	40µM*	21%	9%	4%[38.3 µM]	i

Screens from PubChem BioAssay.
